Laboratory results reported in the supplement of paper PMC10849652.
Of roughly 8,800 targets only a part is listed; those with a hit were picked by preference. About 0.5% of all pairs of compound and target were hits. Values without a mark were called inactive.

Tests used:
Test in all cases: log2 fold change, soluble protein after heating vs DMSO (PISA); higher = thermal stabilisation; K562 lysate, 10 uM; active = over 0.2 and 3.5 SD of the protein, either way, in both replicates (recomputed)
nilotinib = compound: Cc1cn(-c2cc(NC(=O)c3ccc(C)c(Nc4nccc(-c5cccnc5)n4)c3)cc(C(F)(F)F)c2)cn1 [nilotinib]
Outline: (§1)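 K562 pellets were dounce-homogenised in PBS pH 7.4 containing 1 mM MgCl2, and the crude extract, at 1 mg/mL protein, was exposed to 10 μM compound for 30 min. Aliquots were heated for 3 min across 48°C-58°C, pooled, brought to 0.5% NP-40 at 4°C and spun at 21,000xg for 90 min, with the supernatant taken as soluble protein. TMTpro 16plex LC-MS/MS with equalised channel sums quantified that protein. Values are log-two fold changes in thermal stability relative to solvent controls, taken from duplicates.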

[1] = compound: Cc1nc(Nc2n[nH]c3c2CN(C(=O)N[C@H](CN(C)C)c2ccccc2)C3(C)C)c2sccc2n1
Outline: as §1

dasatinib = compound: Cc1nc(Nc2ncc(C(=O)Nc3c(C)cccc3Cl)s2)cc(N2CCN(CCO)CC2)n1 [dasatinib]
Outline: as §1

[2] = compound: Cc1ncc(-c2ccnc(Nc3ccc(S(C)(=O)=O)cc3)n2)n1C(C)C
Outline: as §1

[3] = compound: Cn1cc(-c2ccc3c(c2)CCN3C(=O)Cc2cccc(C(F)(F)F)c2)c2c(N)ncnc21
Outline: as §1

quisinostat = compound: Cn1cc(CNCC2CCN(c3ncc(C(=O)NO)cn3)CC2)c2ccccc21 [quisinostat]
Outline: as §1

tipifarnib = compound: Cn1cncc1[C@@](N)(c1ccc(Cl)cc1)c1ccc2c(c1)c(-c1cccc(Cl)c1)cc(=O)n2C [tipifarnib]
Outline: as §1

[4] = compound: NC(=O)Nc1cc(-c2cccc(F)c2)sc1C(=O)N[C@H]1CCCNC1
Outline: as §1

[5] = compound: NC(=O)c1cnc(N[C@@H]2CCCC[C@@H]2N)nc1Nc1cccc(-n2nccn2)c1
Outline: as §1

[6] = compound: NC1(c2ccc(-c3nc4ccn5c(=O)[nH]nc5c4cc3-c3ccccc3)cc2)CCC1
Outline: as §1

[7] = compound: NCC(=O)Nc1ccc(-n2nc(C(F)(F)F)cc2-c2ccc3c(ccc4ccccc43)c2)cc1
Outline: as §1

vorinostat = compound: O=C(CCCCCCC(=O)Nc1ccccc1)NO [vorinostat]
Outline: as §1

silmitasertib = compound: O=C(O)c1ccc2c(c1)nc(Nc1cccc(Cl)c1)c1ccncc12 [silmitasertib]
Outline: as §1

[8] = compound: O=C1NC(=O)C(c2cnc3ccccn23)=C1c1cn2c3c(cc(F)cc13)CN(C(=O)N1CCCCC1)CC2
Outline: as §1

entospletinib = compound: c1cn2cc(-c3ccc4cn[nH]c4c3)nc(Nc3ccc(N4CCOCC4)cc3)c2n1 [entospletinib]
Outline: as §1

Sequence of UniProt Q96SB8 (Q96SB8 whole entry, looked up): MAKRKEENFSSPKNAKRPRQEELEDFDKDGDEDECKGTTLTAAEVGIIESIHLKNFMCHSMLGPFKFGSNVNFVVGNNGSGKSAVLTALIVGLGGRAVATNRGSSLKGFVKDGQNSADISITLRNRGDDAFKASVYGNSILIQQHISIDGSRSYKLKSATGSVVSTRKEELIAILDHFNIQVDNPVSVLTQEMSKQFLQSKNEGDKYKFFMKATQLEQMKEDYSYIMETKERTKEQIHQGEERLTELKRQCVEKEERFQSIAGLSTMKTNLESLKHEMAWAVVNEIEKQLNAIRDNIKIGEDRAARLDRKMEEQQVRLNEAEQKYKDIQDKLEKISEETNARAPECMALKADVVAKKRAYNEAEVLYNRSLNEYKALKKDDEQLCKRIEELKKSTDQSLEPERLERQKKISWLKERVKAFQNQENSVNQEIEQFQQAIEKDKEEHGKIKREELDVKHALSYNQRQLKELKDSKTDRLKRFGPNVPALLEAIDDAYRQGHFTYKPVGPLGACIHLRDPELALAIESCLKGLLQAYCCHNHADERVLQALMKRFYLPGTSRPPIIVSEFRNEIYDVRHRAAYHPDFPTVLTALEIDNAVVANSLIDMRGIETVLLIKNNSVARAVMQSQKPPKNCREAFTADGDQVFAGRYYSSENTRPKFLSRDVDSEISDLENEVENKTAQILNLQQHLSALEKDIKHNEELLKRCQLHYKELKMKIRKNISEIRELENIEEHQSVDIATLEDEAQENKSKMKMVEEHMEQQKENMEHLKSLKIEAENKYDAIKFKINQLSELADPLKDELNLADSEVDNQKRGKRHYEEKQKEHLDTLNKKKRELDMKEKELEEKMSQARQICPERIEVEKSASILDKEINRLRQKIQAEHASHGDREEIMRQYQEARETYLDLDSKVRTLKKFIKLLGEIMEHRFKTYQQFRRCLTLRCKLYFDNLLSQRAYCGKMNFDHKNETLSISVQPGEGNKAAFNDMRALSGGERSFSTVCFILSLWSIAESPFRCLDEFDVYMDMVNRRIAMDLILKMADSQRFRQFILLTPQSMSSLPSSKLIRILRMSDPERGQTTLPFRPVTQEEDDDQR
Sequence of UniProt Q99961 (Q99961 whole entry, looked up): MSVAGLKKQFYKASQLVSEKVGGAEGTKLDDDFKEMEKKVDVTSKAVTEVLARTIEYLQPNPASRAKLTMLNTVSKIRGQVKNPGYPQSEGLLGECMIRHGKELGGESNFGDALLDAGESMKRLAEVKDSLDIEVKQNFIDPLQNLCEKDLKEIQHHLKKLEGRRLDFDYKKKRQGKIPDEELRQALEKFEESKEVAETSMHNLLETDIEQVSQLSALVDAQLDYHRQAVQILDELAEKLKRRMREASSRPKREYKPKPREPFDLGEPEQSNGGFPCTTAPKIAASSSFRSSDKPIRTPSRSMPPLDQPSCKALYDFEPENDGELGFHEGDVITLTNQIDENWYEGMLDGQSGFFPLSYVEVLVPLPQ
Sequence of UniProt Q96R06 (Q96R06 whole entry, looked up): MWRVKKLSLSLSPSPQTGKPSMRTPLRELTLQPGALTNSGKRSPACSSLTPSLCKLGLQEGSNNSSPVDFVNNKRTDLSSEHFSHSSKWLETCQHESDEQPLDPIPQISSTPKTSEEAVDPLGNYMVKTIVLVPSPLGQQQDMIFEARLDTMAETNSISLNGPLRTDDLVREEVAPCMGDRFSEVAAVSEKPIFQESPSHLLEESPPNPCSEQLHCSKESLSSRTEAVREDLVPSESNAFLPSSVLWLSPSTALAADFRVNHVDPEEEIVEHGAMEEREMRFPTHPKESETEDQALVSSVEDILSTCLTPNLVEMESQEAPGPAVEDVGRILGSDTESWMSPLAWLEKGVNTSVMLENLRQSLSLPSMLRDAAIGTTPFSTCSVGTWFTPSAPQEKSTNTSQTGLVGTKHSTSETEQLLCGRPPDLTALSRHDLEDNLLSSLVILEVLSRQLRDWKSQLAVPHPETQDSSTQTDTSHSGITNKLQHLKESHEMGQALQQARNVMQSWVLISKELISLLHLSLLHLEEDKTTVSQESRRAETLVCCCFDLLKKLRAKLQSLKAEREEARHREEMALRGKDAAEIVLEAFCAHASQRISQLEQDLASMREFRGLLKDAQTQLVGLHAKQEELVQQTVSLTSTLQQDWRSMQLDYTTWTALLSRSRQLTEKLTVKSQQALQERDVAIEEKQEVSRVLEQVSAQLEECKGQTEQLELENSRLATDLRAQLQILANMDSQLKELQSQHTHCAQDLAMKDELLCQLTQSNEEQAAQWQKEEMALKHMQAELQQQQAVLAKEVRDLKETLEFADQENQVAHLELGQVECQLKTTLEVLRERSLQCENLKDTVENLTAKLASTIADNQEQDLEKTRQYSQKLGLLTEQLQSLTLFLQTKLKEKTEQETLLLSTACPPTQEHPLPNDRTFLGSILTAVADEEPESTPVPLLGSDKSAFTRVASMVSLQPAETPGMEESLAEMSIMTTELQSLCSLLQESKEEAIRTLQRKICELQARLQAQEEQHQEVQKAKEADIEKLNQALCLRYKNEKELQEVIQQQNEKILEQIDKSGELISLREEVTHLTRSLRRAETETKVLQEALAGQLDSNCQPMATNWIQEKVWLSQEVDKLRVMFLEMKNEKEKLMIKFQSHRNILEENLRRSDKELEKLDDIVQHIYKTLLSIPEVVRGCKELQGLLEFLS
Sequence of UniProt P31947 (P31947 whole entry, looked up): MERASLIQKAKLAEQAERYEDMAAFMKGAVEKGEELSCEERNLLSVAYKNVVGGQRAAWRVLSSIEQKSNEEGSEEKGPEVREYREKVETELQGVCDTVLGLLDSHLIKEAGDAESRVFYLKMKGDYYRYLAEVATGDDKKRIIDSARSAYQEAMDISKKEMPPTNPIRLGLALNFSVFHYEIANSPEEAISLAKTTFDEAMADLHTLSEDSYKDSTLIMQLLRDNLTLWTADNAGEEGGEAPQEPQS
Sequence of UniProt O43808 (O43808 whole entry, looked up): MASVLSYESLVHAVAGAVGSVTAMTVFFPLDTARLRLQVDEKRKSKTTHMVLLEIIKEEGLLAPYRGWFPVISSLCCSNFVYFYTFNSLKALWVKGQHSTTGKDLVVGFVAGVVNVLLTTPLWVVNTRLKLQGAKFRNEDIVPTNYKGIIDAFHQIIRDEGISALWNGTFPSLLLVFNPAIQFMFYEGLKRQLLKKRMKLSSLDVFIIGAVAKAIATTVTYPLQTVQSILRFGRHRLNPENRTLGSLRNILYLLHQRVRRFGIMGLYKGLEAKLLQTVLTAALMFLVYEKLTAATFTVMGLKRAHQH
Sequence of UniProt Q96KF7 (Q96KF7 whole entry, looked up): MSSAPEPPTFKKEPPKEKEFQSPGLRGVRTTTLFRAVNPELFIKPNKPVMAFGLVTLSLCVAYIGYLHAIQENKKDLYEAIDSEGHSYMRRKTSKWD
Sequence of UniProt Q9H7B4 (Q9H7B4 whole entry, looked up): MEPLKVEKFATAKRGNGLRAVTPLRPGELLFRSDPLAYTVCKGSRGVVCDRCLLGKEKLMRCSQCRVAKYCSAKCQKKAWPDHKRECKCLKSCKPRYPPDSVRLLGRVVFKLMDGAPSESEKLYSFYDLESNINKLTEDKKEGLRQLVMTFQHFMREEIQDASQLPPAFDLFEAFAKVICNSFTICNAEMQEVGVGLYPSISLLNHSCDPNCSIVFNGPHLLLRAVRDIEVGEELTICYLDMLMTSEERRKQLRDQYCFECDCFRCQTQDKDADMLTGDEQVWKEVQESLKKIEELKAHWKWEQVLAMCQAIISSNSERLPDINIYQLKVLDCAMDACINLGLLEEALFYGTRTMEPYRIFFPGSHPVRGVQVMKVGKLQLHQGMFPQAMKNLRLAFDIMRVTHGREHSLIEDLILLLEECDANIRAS
Sequence of UniProt Q9NZ72 (Q9NZ72 whole entry, looked up): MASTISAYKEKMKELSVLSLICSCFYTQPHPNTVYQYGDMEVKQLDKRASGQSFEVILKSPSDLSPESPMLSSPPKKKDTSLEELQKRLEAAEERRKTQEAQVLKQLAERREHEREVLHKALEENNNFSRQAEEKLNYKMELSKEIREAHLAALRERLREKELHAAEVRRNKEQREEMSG
Sequence of UniProt Q13148 (Q13148 whole entry, looked up): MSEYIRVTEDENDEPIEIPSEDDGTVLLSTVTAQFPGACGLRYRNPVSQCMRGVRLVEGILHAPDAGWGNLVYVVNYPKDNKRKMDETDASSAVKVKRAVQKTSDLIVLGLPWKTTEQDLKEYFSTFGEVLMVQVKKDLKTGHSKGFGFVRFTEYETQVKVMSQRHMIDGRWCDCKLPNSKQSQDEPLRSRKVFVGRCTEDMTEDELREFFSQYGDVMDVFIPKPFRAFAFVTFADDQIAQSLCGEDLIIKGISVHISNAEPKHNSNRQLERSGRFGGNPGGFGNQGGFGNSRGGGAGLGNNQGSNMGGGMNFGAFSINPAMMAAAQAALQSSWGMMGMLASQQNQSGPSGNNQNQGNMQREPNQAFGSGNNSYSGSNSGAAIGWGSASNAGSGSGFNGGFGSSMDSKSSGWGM
Sequence of UniProt Q01130 (Q01130 whole entry, looked up): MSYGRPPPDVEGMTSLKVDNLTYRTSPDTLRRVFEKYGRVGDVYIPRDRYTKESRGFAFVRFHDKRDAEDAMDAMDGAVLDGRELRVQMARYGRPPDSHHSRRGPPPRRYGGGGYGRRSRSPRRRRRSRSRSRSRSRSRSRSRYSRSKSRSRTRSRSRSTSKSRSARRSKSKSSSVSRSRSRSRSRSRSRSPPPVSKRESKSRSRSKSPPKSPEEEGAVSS
Sequence of UniProt Q96DW6 (Q96DW6 whole entry, looked up): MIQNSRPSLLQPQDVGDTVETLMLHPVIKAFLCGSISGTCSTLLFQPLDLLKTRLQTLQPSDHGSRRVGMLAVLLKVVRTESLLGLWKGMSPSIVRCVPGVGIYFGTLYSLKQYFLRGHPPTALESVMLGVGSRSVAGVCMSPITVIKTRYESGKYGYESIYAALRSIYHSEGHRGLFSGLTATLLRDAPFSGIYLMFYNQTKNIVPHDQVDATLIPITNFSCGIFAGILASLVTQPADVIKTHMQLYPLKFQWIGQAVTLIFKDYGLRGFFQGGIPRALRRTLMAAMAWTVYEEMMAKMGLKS

Target | log2 fold change (nilotinib) | log2 fold change [1] | log2 fold change (dasatinib) | log2 fold change [2] | log2 fold change [3] | log2 fold change (quisinostat) | log2 fold change (tipifarnib) | log2 fold change [4] | log2 fold change [5] | log2 fold change [6] | log2 fold change [7] | log2 fold change (vorinostat) | log2 fold change (silmitasertib) | log2 fold change [8] | log2 fold change (entospletinib)
SLC40A1 (UniProt Q9NP59) | 0.009 | 0.131 | -0.077 | 0.015 | -0.02 | -0.079 | -0.118 | 0.167 | -0.035 | -0.185 | 0.005 | 0.046 | 0 | -0.016 | 0.022
STARD3 isoform 3 (UniProt Q14849) | -0.06 | -0.008 | 0.272 (active) | 0.063 | 0.02 | 0.027 | -0.047 | -0.039 | 0.015 | 0.026 | 0.022 | 0.065 | 0.047 | 0.03 | -0.025
SHC1 isoform 6 (UniProt P29353) | 0.034 | 0.011 | 0.046 | -0.02 | -0.005 | 0.022 | 0.006 | -0.036 | -0.029 | -0.001 | 0.029 | 0.025 | -0.017 | -0.055 | -0.058
TARDBP (UniProt Q13148) | -0.146 | -0.079 | -0.005 | -0.051 | 0.007 | -0.087 | -0.554 (active) | 0.136 | 0.021 | 0.027 | 0.044 | -0.44 (active) | 0.086 | -0.268 | -0.027
SMC6 (UniProt Q96SB8) | 0.006 | 0 | -0.021 | -0.019 | 0.012 | -0.012 | -0.06 | 0.034 | 0.001 | 0.013 | -0.006 | -0.245 (active) | -0.022 | 0.019 | -0.013
SLC27A4 (UniProt Q6P1M0) | -0.061 | 0.002 | 0.026 | -0.036 | 0.048 | -0.123 | 0.096 | 0.036 | -0.023 | 0.036 | -0.127 | -0.257 (active) | 0.016 | -0.002 | 0.07
SLC25A38 (UniProt Q96DW6) | -0.097 | -0.142 | 0.015 | -0.171 | 0.15 | -0.068 | -0.061 | -0.019 | -0.138 | 0.06 | -0.093 | 0.109 | 0.129 | -0.019 | -0.075
SH3GL1 (UniProt Q99961) | -0.01 | 0.029 | -0.024 | 0.01 | -0.009 | -0.046 | 0.015 | 0.004 | 0.006 | 0.033 | -0.012 | -0.245 (active) | 0 | 0.009 | -0.004
SYPL1 (UniProt Q16563) | -0.005 | -0.006 | 0.013 | 0.025 | -0.014 | -0.075 | 0.034 | -0.002 | -0.013 | -0.044 | -0.003 | 0.005 | -0.03 | -0.02 | 0.014
SNRPD3 (UniProt P62318) | 0.028 | -0.006 | 0.016 | -0.034 | 0.009 | -0.002 | -0.002 | 0.029 | 0.004 | 0.001 | -0.011 | 0.12 | -0.023 | 0.008 | -0.027
SFN (UniProt P31947) | -0.036 | -0.007 | 0.088 | -0.007 | 0.008 | 0.077 | 0.052 | -0.048 | -0.023 | 0.035 | -0.001 | 0.107 | -0.032 | -0.026 | 0.045
TADA3 (UniProt O75528) | -0.022 | -0.036 | -0.014 | -0.023 | 0.019 | -0.037 | -0.035 | 0.006 | 0.024 | -0.044 | 0.018 | -0.289 (active) | -0.021 | 0.034 | 0.009
SMYD3 (UniProt Q9H7B4) | 0.004 | 0.022 | -0.101 | 0.01 | -0.029 | -0.056 | 0.031 | 0.038 | 0.036 | -0.051 | 0.044 | -0.202 (active) | 0.029 | -0.003 | -0.008
SLC25A17 (UniProt O43808) | -0.049 | 0.006 | 0.01 | 0.032 | 0.023 | -0.125 | -0.068 | 0.028 | 0.038 | -0.026 | 0.021 | 0.015 | -0.026 | -0.033 | -0.027
SPG11 (UniProt Q96JI7) | -0.024 | 0.026 | -0.052 | 0.026 | 0.025 | -0.048 | -0.007 | -0.017 | 0.05 | -0.046 | -0.001 | -0.399 (active) | 0.062 | 0.04 | -0.098
STMN3 (UniProt Q9NZ72) | -0.068 | 0.218 | 0.035 | -0.041 | -0.032 | 0.006 | 0.176 | -0.022 | -0.006 | 0.052 | -0.028 | 0.065 | -0.033 | -0.004 | 0.07
SRSF2 (UniProt Q01130) | -0.038 | 0 | -0.003 | -0.029 | 0.033 | -0.056 | 0.01 | 0.002 | -0.008 | -0.01 | 0.023 | 0.087 | -0.017 | -0.043 | -0.055
SMC3 (UniProt Q9UQE7) | 0 | -0.01 | 0.024 | 0.013 | 0.024 | 0.023 | 0.002 | 0 | -0.003 | 0.016 | -0.023 | 0.06 | -0.009 | -0.017 | 0.012
SPAG5 (UniProt Q96R06) | 0.026 | -0.013 | -0.006 | 0.001 | 0.02 | -0.051 | -0.045 | 0.001 | 0.004 | -0.008 | 0.038 | -0.298 (active) | 0.042 | -0.007 | 0.008
SMIM8 (UniProt Q96KF7) | 0.059 | -0.018 | 0.032 | 0.055 | -0.023 | 0.084 | -0.033 | -0.02 | -0.045 | -0.013 | -0.007 | 0.092 | -0.022 | -0.029 | -0.046
SLC16A1 (UniProt P53985) | 0.044 | 0.043 | 0.137 | -0.009 | -0.005 | -0.064 | 0.005 | 0.012 | -0.028 | -0.003 | 0.004 | -0.62 (active) | -0.012 | -0.01 | 0.012
